Source: PubChem
Only a selection was taken, and hits are over-represented in it overall.
KDM5B inh: inhibitors of human KDM5B histone demethylase; hit rate 2.6% among 220,000; KDM5B demethylase, FDH-coupled NADH fluorescence (FDH is formaldehyde dehydrogenase); Potency, µM (series often up to 57.7 µM), actives largely listed as inhibitors; Q9UGL1; active means well fitted inhibition curve with a large enough effect; further: nearly all actives have a fitted effect of over 70% in size
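Inhibition is measured as reduced NADH fluorescence generation from FDH coupling to formaldehyde release. Truncated KDM5BΔAP at 200 nM final acts on H3K4me3 peptide (12.5 µM in substrate mix) in pH 7.5 HEPES buffer with Tween-20, 30 min, room temperature.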
Of the large screens only hits and unclear results are named; the others gave an inactive call; ! = not active in a repeat.

Cc1nn2c(c1-c1ccccc1[S+](C)(=O)[O-])N(C(=O)c1cccc(O)c1)CCC2	none
CCCNC(=O)CCc1ccnc(N2CCOCC2)c1	KDM5B inh 28µM
O=C(CSc1ncc(-c2ccc(F)cc2)o1)Nc1ccccc1C(F)(F)F	none
Cc1cc(C)nc(CC#N)n1	none
Cc1ccc(NC(=O)c2cn(CCC#N)nc2-c2cccs2)cc1	none
COc1ccc(NC(=O)c2ccc3c(c2)NC(=O)CO3)cc1	none
COc1ccc(S(=O)(=O)NCC2CCCN(C(=O)c3cccnc3C)C2)cc1 (stereo not given)	none
Cc1noc(C)c1[S+](=O)([O-])N1CCC2(Cc3ccccc3NC2=O)C1 (stereo not given)	none
CC(C)NC(=O)N1CCN(c2cccc(C=O)c2)C(=O)C1	none
COc1ccccc1NC(=O)Cn1ccc2cc(Cl)ccc21	none
CCCS(=O)(=O)N1CCc2ccc(NC(=O)NC)cc21	none
Cc1nn2c(c1-c1ccccc1[S+](C)(=O)[O-])N(Cc1ccccc1)CCC2	none
CCn1ccc2oc(C)c(C(=O)N3CCN(c4ccc(F)cc4)CC3)c2c1=O	none
Cc1ccc(F)cc1NC(=O)c1nn(-c2ccccc2)c(=O)c2ccccc12	none
c1cnnc(-c2noc(C3(Cn4cccn4)CC3)n2)c1	none
CO[C@H]1C(=O)N(C2CCN(S(=O)(=O)c3cccnc3)CC2)[C@H]1c1ccncc1	none
COc1ccc(-c2coc3cc(OCC(=O)NC(C)c4ccccc4)ccc3c2=O)cc1OC (stereo not given)	none
CCOC(=O)C1CCN(C(=O)c2cn3ccnc(-c4ccc(C)cc4)c3n2)CC1	none
O=C(NCc1ccnc2[nH]ccc12)c1ccc(C(F)(F)F)cc1	KDM5B inh 35.5µM!
Cc1cc(C)c2c(-n3cccc3)c(C(=O)NCCc3ccc(Cl)cc3)sc2n1	none
COc1nc2ccccc2nc1N1CCC(C(=O)Nc2ccc(Cl)cc2)CC1	none
Cc1cccc(CNC(=O)C2CCCCC(=O)N2)c1 (stereo not given)	none
CC(=O)Nc1ccc(S(=O)(=O)N2CCN3C(=O)CN(C)C(=O)C3C2)cc1 (stereo not given)	none
Cc1ccc(NC(=O)N2Cc3[nH]cnc3C[C@H]2c2nc(-c3ccc(C)cc3)no2)cc1	none
Cc1nn(CCc2nc(-c3ccc(OC(F)F)cc3)cs2)c2[nH]c(=O)cc(C(F)(F)F)c12	none
COCCn1ccc2c(C3=CCOCC3)nc(-c3cccc(CO)c3)cc21	KDM5B inh 39.8µM
COc1cccc(NC(=O)[C@@H]2C[C@@H](c3ccc(F)cc3)N(Cc3ccccc3)C2)c1	none
COc1ccccc1Cn1c(-c2cccc(Cl)c2)nc(C)c(CCO)c1=O	none
COc1ccc(NC(=O)O[C@@H]2CO[C@H]3[C@@H]2OC[C@@H]3NC(=O)c2ccc(OC)cc2)cc1	none
CCOC(=O)c1[nH]c(C)c(CNCCc2ccc(OC)c(OC)c2)c1C	none
CC(=O)Oc1c(-c2ccc(NC(=O)CC(C)C)cc2)c(-c2ccc(F)cc2)nn1-c1ccc(F)cc1	KDM5B inh 28µM
CC1(C)CNC(=O)c2nc(C3CCCN(Cc4ccccc4)C3)[nH]c2C1 (stereo not given)	none
Cc1noc(C)c1S(=O)(=O)N1CCc2nc3cc(-c4ccccc4)[nH]n3c(=O)c2C1	KDM5B inh 28.2µM
CCCc1noc(-c2ccn3c(CNC(=O)c4cc(Cl)ccc4F)nnc3c2)n1	none
COc1ccc(C(=O)COC(=O)c2c(Cl)cccc2Cl)c(OC)c1	none
COc1ccc(S(=O)(=O)N2CCN(C(=O)NC3CC3)CC2)cc1	none
Cc1ccc(-c2ccc3nnc(CNC(=O)CNC(=O)c4ccccc4)n3n2)cc1	KDM5B inh 32µM
CC1(COc2cccnc2)COc2ccc(C(=O)N3CCOCC3)cc2N1 (stereo not given)	none
Cc1cn2nc(C(=O)Nc3ccc(Cl)c(C)c3)cc2c(N2CCSCC2)n1	KDM5B inh 22.4µM
COc1cccc(N2CCN(C(=O)C3CCCN(Cc4cccnc4)CCC(=O)NCC3)CC2)c1 (stereo not given)	none
CNc1nccnc1-c1ccccc1S(=O)(=O)NC(C)(C)C	KDM5B inh 28.2µM
CC(C)NC(=O)c1ccnc(-c2ccccc2S(=O)(=O)NC(C)(C)C)c1	none
O=C(Nc1cccc(-c2nnc3n2CCCC3)c1)c1ccsc1	none
O=C(OCc1nnnn1-c1ccccc1)C1(c2ccccc2F)CCCC1	none
Cc1cc(C)n2nc(C)c(C(=O)N[C@@H]3COCC[C@@H]3OCC3CC3)c2n1	KDM5B inh 22.4µM
Cc1cc(C)cc(NC(=O)N2CCCC(c3noc(COc4ccccc4F)n3)C2)c1 (stereo not given)	none
Cc1nc2scc(C)n2c(=O)c1S(=O)(=O)N1CCN(c2ccccc2)CC1	none
O=C(Cc1c[nH]c2ncc(-c3ccccc3F)cc12)NCc1cccnc1	KDM5B inh 28µM
COc1cccc(NC(=O)c2ccc3c(c2)NC(C)(CNc2ccccc2)CO3)c1 (stereo not given)	KDM5B inh 12.6µM
Cc1ccc(F)cc1NC(=O)COC(=O)c1n[nH]c(=O)c2ccccc12	none
Cc1cccc(C(=O)OCc2ncc(-c3ccccc3)o2)c1O	none
O=C(O)CCn1ncc2cc(OCC3CCN(C(=O)COc4ccccc4)CC3)ccc21	none
N#Cc1ccc([S+](=O)([O-])N2CCC3(CC2)OCCN(CC2CCOCC2)C3=O)cc1	KDM5B inh 31.6µM
Cc1oc2c(c(C)cc3o/c(=N/O)c4c(c32)CCCC4)c1C	none
O=C1Nc2ccc(-c3ccc4c(c3)OCO4)cc2C(=O)N2CCN(C(=O)c3cccnc3)C[C@H]12	none
Fc1ccc(-c2nnc(N3CCOCC3)c3ccccc23)cc1F	none
c1ccc(CNC2(c3nnnn3-c3ccccc3)CCCC2)cc1	none
Cc1ccc2c(C)nc(Nc3nc(C)c(Cc4ccccc4)c(=O)[nH]3)nc2c1	none
CC(=O)NCC(=O)N1Cc2ccccc2CC2(CCCCN2CC2CCNCC2)C1 (stereo not given)	none
O=C(NCCCc1ccccn1)c1ccc2nc(-c3ccc(F)cc3)cn2c1	KDM5B inh 28.2µM
CCNc1nccc(N2CCC(CC(=O)N(CC)CC)CC2)n1	none
N#Cc1cccc(-c2ccnc(N[C@H]3CO[C@H]4[C@@H]3OC[C@@H]4NC(=O)c3cccs3)n2)c1	KDM5B inh 31.6µM
CN(CC(=O)NC(=O)NCc1ccccc1)Cc1ccccc1	none
Cc1ccc(C(=O)NC2CCN(c3cnn(CC4CC4)c(=O)c3)CC2)cc1C	none
Cc1cn2nc(C(=O)NCc3cccc(Cl)c3)cc2c(=O)[nH]1	none
NC(=O)CNC(=O)[C@@]1(O)C[C@@H](O)[C@H](O)[C@@H](NC(=O)Nc2ccc(OC(F)(F)F)cc2)C1	none
COc1ccccc1C1=NS(=O)(=O)N(C)C(C(=O)Nc2cc(OC)c(OC)c(OC)c2)=C1	none
COCCn1c(C)nnc1-c1cc(-c2cccc(CO)c2)ccn1	none
COCCn1ncc(N2CCCC(CC(=O)NCc3ccc(C)o3)C2)cc1=O (stereo not given)	none
O=C(CC[C@@H]1CNC(=O)[C@@H]2C[C@H](NC(=O)Nc3cccc(Cl)c3)CN12)NCc1ccccc1	none
O=C(c1cc(-c2ccc(Cl)cc2Cl)c2cccn2n1)N1CCCC1	none
COc1ccccc1CCC(=O)NCc1nnc2ccc(-c3ccc(C)cc3)nn12	none
Cc1nc(C)c(C(=O)NCC(=O)N2CCCCCNC(=O)CC2c2ccccc2)s1 (stereo not given)	none
COc1ccc(CC(=O)N2Cc3ccccc3CC23CCCN([S+](C)(=O)[O-])C3)cc1 (stereo not given)	none
COc1ccc2[nH]c(C)c(C(=O)CN3CCCCC3C)c2c1 (stereo not given)	none
CCOC(=O)C(C)NC(=O)c1ccccc1 (stereo not given)	none
O=C(NC1CCCCC1)c1cccc(Nc2cc(-c3cccc(F)c3)ncn2)c1	none
O=C(O)Cn1ccc2cc(OCCc3cccc(-c4cccc(F)c4)c3)cnc21	KDM5B inh 40µM
CC1=C[C@@H](CN2C(=O)C(C)=C(C)C2=O)[C@H](C(C)C)C[C@H]1Cc1nc2ccc(C)cc2[nH]1	none
Cc1noc(C)c1CCC(=O)NC1CCCc2c1[nH]c1c(Cl)cccc21 (stereo not given)	none
